According to ChEMBL document CHEMBL3433997, “St. Jude Leishmania screening dataset” (2016):

Key:
Assay type in all cases: functional
[1] = target: Solute carrier family 2, facilitated glucose transporter member 1 (Homo sapiens) (UniProt P11166); assay: ST_JUDE_LEISH: Cytotoxicity at 2uM final concentration against transgenic Leishmania Mexicana promastigotes LmGLUT1 that are glucose transport deficient and complemented with the human glucose transporter GLUT1. Activity is measured by DNA content using SYBR green in vitro
[2] = target: Hexose transporter 1 (Plasmodium falciparum) (UniProt O97467); assay: ST_JUDE_LEISH: Cytotoxicity at 2uM final concentration against transgenic Leishmania Mexicana promastigotes LmPfHT that are glucose transport deficient and complemented with the Plasmodium falciparum hexose transporter. Activity is measured by DNA content using SYBR green in vitro
[3] = target: Glucose transporter (Leishmania mexicana) (UniProt O61059); assay: ST_JUDE_LEISH: Cytotoxicity at 2uM final concentration against transgenic Leishmania Mexicana promastigotes LmGT2 that are glucose transport deficient and complemented with the L. Mexicana glucose transporter 2. Activity is measured by DNA content using SYBR green in vitro

Solute carrier family 2, facilitated glucose transporter member 1 (Homo sapiens), sequence (P11166 whole entry): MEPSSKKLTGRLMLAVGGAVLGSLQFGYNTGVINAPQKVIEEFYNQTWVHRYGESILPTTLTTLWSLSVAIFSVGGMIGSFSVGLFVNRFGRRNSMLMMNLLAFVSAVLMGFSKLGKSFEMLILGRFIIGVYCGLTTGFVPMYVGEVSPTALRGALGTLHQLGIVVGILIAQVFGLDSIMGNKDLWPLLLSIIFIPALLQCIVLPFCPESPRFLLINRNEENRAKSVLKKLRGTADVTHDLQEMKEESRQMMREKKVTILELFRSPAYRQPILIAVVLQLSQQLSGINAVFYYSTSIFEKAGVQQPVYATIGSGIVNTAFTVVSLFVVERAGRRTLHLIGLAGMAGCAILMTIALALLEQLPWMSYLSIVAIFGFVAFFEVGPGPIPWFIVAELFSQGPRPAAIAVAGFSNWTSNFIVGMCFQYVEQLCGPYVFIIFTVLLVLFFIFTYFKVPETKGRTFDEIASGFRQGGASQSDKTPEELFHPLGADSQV

SMILES	inhibition [1]	inhibition [2]	inhibition [3]
Cc1c(CNCCCNc2cc(=O)c3ccccc3[nH]2)sc(-c2ccco2)c1Br	14.4%	13.6%	13.9%
CCOC(=O)c1c[nH]c2c(sc3cc(OC)ccc32)c1=O	-0.83%	-0.51%	-0.47%
CCCNCc1ccc(-c2ccc(CN(CCOC)C(=O)[C@H]3CCCO3)cc2)nc1	4.56%	4.55%	4.1%
COc1ccc2nc(/N=C3\NC(c4ccccn4)(c4ccccn4)C(=O)N3C)[nH]c2c1	11.7%	11.1%	9.86%
Cc1ccc(NC(=O)N2CCC(n3c(-c4ccccc4)nc4cccnc43)CC2)cc1F	6.53%	7.11%	5.43%
O=C(N[C@@H](Cc1ccccc1)[C@H](O)CNC1CCCc2ccccc21)c1cc(C2CCCC2)cc(N2CCCC2=O)c1 (stereo not given in full)	-0.02%	0.77%	-0.94%
NS(=O)(=O)c1cccc(-c2ccc3c(O)ncnc3c2)c1	4.08%	3.82%	5.44%
CCS(=O)(=O)c1ccc(-c2cnc3[nH]cc(-c4ccc(N)cc4)c3c2)cc1	16.2%	21.7%	16.2%
COc1ccc2c(NN=Cc3cccnc3)ccnc2c1	0.4%	2.02%	-0.33%
COc1ccc(S(=O)(=O)NC2CCN(CCNC(=O)Nc3cc(C)nc4ccccc34)C2)cc1 (stereo not given)	-0.6%	-0.21%	-0.75%
CCN(CC)CC#Cc1ccc2[nH]c(C)c(Cl)c(=O)c2c1	3.66%	3.51%	4.12%
Cc1cccc(C)c1N1CCN(C2CCC(NC(=O)c3cc4ccccc4[nH]3)CC2)CC1 (stereo not given)	1.58%	-0.69%	-0.14%
COc1ccc2c(=NN=Cc3cccc(Cl)c3)cc(C)[nH]c2c1	2.13%	0.71%	-0.53%
COc1ccc(S(=O)(=O)Nc2cc(C)cc(Br)c2OC)cc1N1CCN(C(=O)C(Cl)(Cl)Cl)CC1	0.75%	0.79%	-0.68%
COc1cccc(NC(=O)c2cc([N+](=O)[O-])ccc2NC(=O)CN2CCc3ccccc3C2)c1	4.59%	0.9%	4.74%
O=C(Nc1ccc2c(c1)CCC2)c1ccc(N2CCN(c3ccncc3)CC2)cn1	11.7%	12.8%	14.7%
O=C(CNc1ccncc1)c1c[nH]c2ccccc12	0.52%	2.3%	0.74%
COc1ccc(Cc2c(Cl)nc3nc(N)nc(N)c3c2C)cc1	7.37%	7.06%	8.71%
O=S(=O)(Nc1cccc(CCN2CCCCC2CCN2CCCC2)c1)c1cccc2ccccc12 (stereo not given)	1.15%	2.49%	-0.21%
CC1CCN(CCCNc2ccc(C(=O)Nc3ccc(C(F)(F)F)cc3)cc2[N+](=O)[O-])CC1	4.71%	1.65%	5.07%
O=C(Nc1ccc(-n2ccc(C(F)(F)F)n2)cc1)c1cccs1	0.18%	0.85%	0.42%
Cc1ccc(Cn2ncc(N3CCNCC3)c(Cl)c2=O)cc1NC(=O)Nc1ccc(-c2ccccc2)cc1	-0.01%	2.78%	2.01%
CCCC1(NC[C@@H](O)[C@H](Cc2ccccc2)NC(=O)c2cc(NCC)cc(N3CCCCS3(=O)=O)c2)CCC1	4.81%	2.33%	2.83%
CC(C)Nc1nc(NCCc2c[nH]cn2)nc(Nc2ccc(Oc3ccccc3)cc2)n1	2.08%	2.71%	-1.98%

SMILES	inhibition [1]	inhibition [2]	inhibition [3]
O=C(/C=C/c1ccc(Cl)c(Cl)c1)NCCCCCN1CCCN(C(=O)Nc2ccc(OC(F)F)cc2)CC1	3.05%	1.15%	0.91%
CCCC1N=C(N)N=C(N)N1c1cccc(C(F)(F)F)c1 (stereo not given)	0.83%	0.06%	0.06%
COc1ccc(C2CC(=O)C3=C(C2)NC(C)=C(C(=O)OC2CCCC2)C3c2cccc(O)c2)cc1OC (stereo not given)	4.21%	1.05%	0.17%
CN1C(C)(C)CC(NC(=O)c2ccc(-c3nc4cc(Cl)c(Cl)cc4[nH]3)cc2)CC1(C)C	2.52%	2.2%	2.38%
Ic1cc(CNC2CCCCC2)ccc1OCc1cccc(COc2ccc(CNC3CCCCC3)cc2I)c1	4.09%	3.76%	2.65%
C[C@H](NC(=O)c1c(CN2CCC(N3CCCCC3)CC2)c(-c2ccccc2)nc2cc(O)ccc12)C1CCCCC1	4.25%	4.06%	3.03%
COC(=O)c1ccc(NC(=O)c2ccc(CCN3CCC(c4nc(COCC(F)(F)F)c(-c5ccc(F)cc5)o4)CC3)cc2)cc1	3.21%	3.11%	2.38%
COc1ccc2nccc([C@@H](O)CN3CCC(NC(=O)C(c4cc5ccccc5o4)N4CCN(c5ccccc5)CC4)CC3)c2c1 (stereo not given in full)	5.51%	2.83%	2.54%
N#C/N=C(\NCCCCCCCCN/C(=N\C#N)NCCSCc1csc(N=C(N)N)n1)NCCCSc1csc(N=C(N)N)n1	-0.03%	0.11%	0.43%
Cc1cc(C2CCN(CCCCNC(=O)c3ccc(NC(=O)c4ccc(Cl)cc4)cc3)CC2)c(C)cc1OCc1nccn1C	0.5%	0.08%	0.69%
CCOC(=O)C1=C(C)NC2=C(C(=O)C(C(=O)OC)C(C)C2)C1c1cc(Br)c(OCC)c(OC)c1 (stereo not given)	8.37%	6.84%	6.67%
CC1(C)NC(N)=NC(=N)N1OCCCOc1ccccc1Cl	8.95%	10%	12%
Cc1n[nH]c2ccc(-c3cc(OC[C@@H](N)Cc4ccccc4)cnc3-c3ccc(OCc4cccc(F)c4)cc3)cc12	-0.24%	0.68%	-0.73%
COc1ccc(NC(=O)c2ccc(-c3cccc(OCc4ccccc4)c3)cc2)cc1N1CCN(C)CC1	1.72%	0.6%	-0.95%
CN(C)CCOc1ccnc2ccc(NC(=O)Cc3ccc(-c4ccncc4)c4ccccc34)cc12	1.07%	-0.32%	7.74%
O=C(Nc1cccc(CN2CCN(C(=O)c3ccccc3)CC2)c1)c1cccs1	4.55%	2.87%	3.92%
COc1cccc(CN2CCCN(Cc3cccc(NC(=O)c4cc5ccccc5s4)c3)CC2)c1	3.41%	4.66%	5.23%
COc1ccc(C(=O)NC2CCN(c3ccnc4cc(Cl)ccc34)C2)cc1 (stereo not given)	1.59%	1.83%	0.51%
O=C(Nc1ccc(C(=O)N(Cc2ccc3c(c2)OCO3)C2CCCC2)cc1)c1cccs1	1.03%	0.69%	-2.85%
COc1cccc(-c2nn(C)c3sc(C(=O)Nc4cccnc4)cc23)c1	0.24%	-1.97%	-0.35%
COc1c(C2CCN(CCCCNC(=O)c3cc(-c4ccc(Cl)cc4)[nH]c3C)CC2)ccc2c1CCCC2	3.66%	4.04%	4.31%
CS(=O)(=O)c1ccc(-c2cc(C(F)(F)F)nc(N[C@@H]3CCCC[C@H]3OCc3ccccc3)n2)cc1	1.33%	1.84%	1.66%
COc1ccc(-n2ccnc2SCC(=O)Nc2cc(Cl)ccc2OC)c(OC)c1	2.64%	-0.3%	4.9%
CN(C)CCCn1c(N)c(-c2nc3ccccc3[nH]2)c2nc(C#N)c(C#N)nc21	-1.02%	2.05%	-0.05%

SMILES	inhibition [1]	inhibition [2]	inhibition [3]
Cc1ccc(Nc2nc(-c3ccccn3)cs2)nc1	75.7%	65.5%	69.3%
Cc1cc(N[C@@H](CC(C)C)C(=O)NCc2cccs2)nc(NCCc2cccs2)n1	7.52%	5.28%	3.84%
CCN(CC)c1ccc(-c2nc3cc(Cl)cnc3[nH]2)cc1	5.04%	5.32%	3.88%
Fc1ccc2[nH]c(-c3cccc(-c4ccc(CN5CCCCC5)cc4)c3)nc2c1	4.18%	3.6%	2.43%
CCNC(=O)Nc1cccc(-c2cccc(-c3nc4cc(C(F)(F)F)ccc4[nH]3)c2)c1	10%	7.8%	7.55%
COc1cc(Nc2nc(N)n(C(=O)c3ccc4c(c3)OCO4)n2)cc(OC)c1OC	15.3%	9.11%	0.33%
COc1ccc(NC(=O)c2ccc(Br)c(C)c2)cc1N1CCN(CCCc2c[nH]c3ccccc23)CC1	-0.69%	-0.68%	-0.4%
O=S(=O)(Nc1cc2c(cc1O)CCN(C1CCC1)CC2)c1ccc(Oc2ccc(F)cc2)cc1	2.05%	1.02%	0.51%
CCCCCc1ccc(NC(=O)Nc2ccc(Cn3ncc(N4CCCNCC4)c(Cl)c3=O)cc2)cc1	-1.1%	-1.27%	0.47%
Cc1nc(SCC(=O)N2CCCC2=O)c2c(C)c(C)sc2n1	8.94%	8.95%	6.78%
c1ccc(COc2ccc(COc3ccc(Cn4ccnc4)cc3)cc2)cc1	2.93%	2.15%	1.02%
CN(C(=O)c1cc2c(-c3cncnc3)cccc2[nH]1)c1ccccc1	2.07%	-0.81%	-0.72%
O=S(=O)(c1ccccc1C(F)(F)F)C1CC2CCC(C1)N2S(=O)(=O)c1ccc(Cl)c(C(F)(F)F)c1 (stereo not given)	4.13%	2.35%	0.74%
COc1cc2ncnc(Nc3ccc4nc(Cc5ccccc5)[nH]c4c3)c2cc1OC	1.2%	1.95%	2.53%
Cc1ccc(OCC2CCN(c3ncc(C(=O)NC4CC4)cc3Cl)CC2)cc1	-0.74%	-2.55%	0.52%
O=C(N[C@@H](CC1CCCCC1)C(=O)NCCc1ccc(Cl)c(Cl)c1)c1ccc(O)c(-c2ccc(Cl)c(Cl)c2)c1	0.23%	0.3%	1.25%
Cc1cc(N)c2cc(NC(=O)CCC(=O)Nc3ccc4nc(C)cc(N)c4c3)ccc2n1	5.9%	6.01%	8.34%
O=S(=O)(NCCN1CCCC1)c1ccc(-c2ccc(CNCc3ccc(F)cc3)cc2)cc1	7.2%	6.71%	4.15%
COc1ccc2nc(-c3ccccc3)cc(N/N=C/c3ccc([N+](=O)[O-])o3)c2c1	15.9%	10.5%	10.3%
COCCNC(=O)c1ccc(OC2CCN(Cc3ccc(F)c(F)c3)CC2)c(Cl)c1	0.95%	1.83%	-2.21%
CCN(CC)CCc1ccc2c(=O)cc(CCc3cccc(F)c3F)n(CC(=O)N(C)Cc3ccc(-c4ccc(C(F)(F)F)cc4)cc3)c2c1	5.18%	5.23%	3.78%
O=C(Nc1ccc(Cn2ncc(N3CCCNCC3)c(Cl)c2=O)cc1)Nc1ccc(C(F)(F)F)cc1	3.47%	4.5%	-0.44%
